This is an account of results in PMC5540273 (PLoS ONE, 2017).

Common to all, as to conditions: concentration: 1 μM, replicates: in singlicate; n = 1
The test system of assay [1] is PRKD3.
Assay [2] has as its system PRKG1.
Assay [3] has as its system PRKG2.
For assay [4], the system named is T1, PRKR.
T1 construct: gene EIF2AK2

For assay [5], the system named is PRKX.
The test system of assay [6] is PRP4.
The subject of assay [7] is T2, PYK2.
T2 construct: gene PTK2B

For assay [8], the system named is QSK.
The test system of assay [9] is RAF1.
In assay [10] the test system is RET.
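Further: KINOMEscan kinase panel screen.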

Regarding `CN(c1ccc(F)c(NC(=O)c2cccc(OC(C)(C)C#N)c2Cl)c1)c1ccc2nc(NC(=O)C3CC3)sc2n1`, the “%Inh” value in assay [1] is 0%; in assay [2], 0%; in assay [3], 3%; in assay [4], 0%; in assay [5] it was 1%; in assay [6], 18%. The “%Inh” value was found to be 3% in assay [7], 0% in assay [8], 96.1% in assay [9] and 100% in assay [10].

For `N#CC1(c2cccc(C(=O)Nc3cccc(Oc4ccc5nc(NC(=O)C6CC6)sc5n4)c3)c2)CC1`, the “%Inh” value in assay [1] is 0%; in assay [2], 16%; in assay [3] it was 0%; in assay [4], 7%; in assay [5] it was 0%; in assay [6] it was 21%. Besides, the “%Inh” value in [7] is listed as 0%; in assay [8], 18%; in assay [9], 100%; in assay [10] it was 100%.

Consider `Cc1ccc(Nc2ccnc(Nc3ccc(C)c(F)c3)n2)cc1O.Cl` [GW582868], for which the “%Inh” value came out at 0% in [1]; 0% in assay [2]; 0% in assay [3]; 0% in assay [4]; 0% in assay [5]; 27% in assay [6]. For the same compound, the “%Inh” value in [7] was determined as 1%; in [8], 0%; in assay [9], 12%; in [10], 67%.

As to `O=C(O)C(F)(F)F.O=c1[nH]ccc2nc(N[C@@H]3CCNC3)nc(Nc3ccc4c(c3)S(=O)(=O)CC4)c12` [GSK2181306], the “%Inh” value was found to be 100% in assay [1]; 56% in assay [2]; 93.6% in assay [3]; 91.1% in assay [4]; 89% in [5]; 67% in assay [6]. Also, the “%Inh” value is 99.4% in assay [7], 31% in [8], 0% in assay [9] and 97.5% in assay [10].

As to `Cn1cc(-c2ccc3c(c2)CCN3C(=O)Cc2cc(F)cc(C(F)(F)F)c2)c2c(N)ncnc21` [GSK2635225], the “%Inh” value is recorded as 18% in [1]; 0% in assay [2]; 16% in assay [3]; 15% in assay [4]; 6% in assay [5]; 16% in assay [6]. The “%Inh” value was found to be 0% in assay [7], 10% in assay [8], 11% in [9] and 35% in assay [10].

For the compound `O=C1NC(=O)C(c2ccccc2Cl)=C1Nc1cccc(Cl)c1` [SB-342409], the “%Inh” value was found to be 22% in assay [1]; 0% in assay [2]; 0% in assay [3]; 0% in assay [4]; 15% in assay [5]; 0% in assay [6]. Also, the “%Inh” value stood at 5% in assay [7], 5% in [8], 37% in [9] and 1% in assay [10].

For `CC(C)(C)c1ccc(C(=O)Nc2cn3cc(-n4ccnc4)ccc3n2)cc1`, the “%Inh” value in [1] is 0%; in assay [2], 0%; in [3], 7%; in assay [4] it was 0%; in [5], 41%; in assay [6], 22%. The “%Inh” value in assay [7] was 8%; in assay [8], 0%; in assay [9], 10%; in assay [10], 0%.

Regarding `COc1cccc(-c2nc(-c3ccccc3)[nH]c2-c2ccncc2)c1` [SB-610250], the “%Inh” value in assay [1] amounted to 11%; in assay [2], 0%; in assay [3], 0%; in [4], 0%; in assay [5], 0%; in assay [6], 70%. Moreover, the “%Inh” value was 0% in assay [7], 8% in assay [8], 34% in assay [9] and 25% in assay [10].

With `COc1ccc(C)c(Nc2ccnc(Nc3ccc(-c4cnc[nH]4)cc3)n2)c1.Cl` [GW784041], the “%Inh” value in [1] is 0%; in assay [2] it was 0%; in assay [3] it was 12%; in assay [4] it was 0%; in assay [5] it was 0%; in assay [6], 0%. In addition, the “%Inh” value in [7] was 5%; in [8] it was 0%; in assay [9] it was 27%; in [10], 0%.
